Legend:
Experiment in all cases: log2 ratio of Biotin-Ahx-Ub-VS probe labelling (fragment/DMSO); higher = less target engagement (more negative = stronger competition), active = hit call of the paper (q ≤ 0.05, log2 ratio ≤ -1)
Details in all cases: compound concentration: 200 uM; treatment time: 3 h
USP9X = USP9X (UniProt Q93008)
Procedure, shortened: (§1)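 HEK293T lysate (495 µg per sample, in Tris/CHAPS/IGEPAL buffer with protease inhibitors) was treated in triplicate with fragment at 200 µM or with DMSO for 3 h. It was then treated with Biotin-Ahx-Ub-VS (0.5 µM final) for 1 h. Labelled DUBs were NeutrAvidin-enriched, digested with LysC and trypsin, and run by diaPASEF LC-MS/MS. Spectronaut label-free quantities were global-median-normalised. Values are average log2 ratios fragment/DMSO by unpaired t-test, using proteins with ≥2 unique peptides.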

UniProt O00487 = biological target: UniProt O00487
Procedure, shortened: as §1

UniProt O00507 = biological target: UniProt O00507
Procedure, shortened: as §1

UniProt P51784 = biological target: UniProt P51784
Procedure, shortened: as §1

UniProt Q5T2D3 = biological target: T1, UniProt Q5T2D3
T1 sequence (whole entry): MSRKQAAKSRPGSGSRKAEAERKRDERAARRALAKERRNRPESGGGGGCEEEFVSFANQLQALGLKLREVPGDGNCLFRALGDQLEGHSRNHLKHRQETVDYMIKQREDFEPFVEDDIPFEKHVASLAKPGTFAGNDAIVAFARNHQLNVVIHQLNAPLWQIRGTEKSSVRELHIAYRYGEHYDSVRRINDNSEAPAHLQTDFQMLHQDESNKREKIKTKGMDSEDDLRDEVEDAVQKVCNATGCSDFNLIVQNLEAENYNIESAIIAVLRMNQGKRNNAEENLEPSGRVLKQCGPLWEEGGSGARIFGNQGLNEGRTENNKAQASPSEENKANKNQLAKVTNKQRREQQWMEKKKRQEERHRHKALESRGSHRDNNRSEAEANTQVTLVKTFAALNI
Procedure, shortened: as §1

UniProt Q8TE49 = biological target: T2, UniProt Q8TE49
T2 sequence (whole entry): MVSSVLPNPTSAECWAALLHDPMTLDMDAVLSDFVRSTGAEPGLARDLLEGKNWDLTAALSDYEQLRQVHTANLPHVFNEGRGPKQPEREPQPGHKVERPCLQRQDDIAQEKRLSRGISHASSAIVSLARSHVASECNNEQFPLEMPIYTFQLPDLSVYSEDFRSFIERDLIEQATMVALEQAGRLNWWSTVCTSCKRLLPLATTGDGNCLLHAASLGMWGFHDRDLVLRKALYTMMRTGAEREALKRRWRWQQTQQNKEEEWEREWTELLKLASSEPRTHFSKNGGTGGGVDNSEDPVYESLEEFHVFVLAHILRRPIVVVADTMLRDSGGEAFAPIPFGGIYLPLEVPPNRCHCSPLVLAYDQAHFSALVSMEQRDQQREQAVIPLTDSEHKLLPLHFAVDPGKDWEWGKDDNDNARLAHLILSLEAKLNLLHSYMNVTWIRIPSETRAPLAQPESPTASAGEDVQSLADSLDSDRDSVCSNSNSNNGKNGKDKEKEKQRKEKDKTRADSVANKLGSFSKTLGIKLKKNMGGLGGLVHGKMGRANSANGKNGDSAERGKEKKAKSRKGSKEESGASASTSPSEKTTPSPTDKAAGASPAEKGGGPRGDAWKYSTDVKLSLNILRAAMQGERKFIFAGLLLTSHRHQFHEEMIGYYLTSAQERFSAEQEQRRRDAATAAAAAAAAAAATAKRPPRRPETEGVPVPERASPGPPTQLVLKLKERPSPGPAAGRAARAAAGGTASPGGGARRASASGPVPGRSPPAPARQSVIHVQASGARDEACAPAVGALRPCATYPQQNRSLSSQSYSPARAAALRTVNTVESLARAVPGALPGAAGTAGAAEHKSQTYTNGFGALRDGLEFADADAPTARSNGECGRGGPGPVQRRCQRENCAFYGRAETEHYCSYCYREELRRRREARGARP
Procedure, shortened: as §1

UniProt Q9P2H5 = biological target: T3, UniProt Q9P2H5
T3 sequence (whole entry): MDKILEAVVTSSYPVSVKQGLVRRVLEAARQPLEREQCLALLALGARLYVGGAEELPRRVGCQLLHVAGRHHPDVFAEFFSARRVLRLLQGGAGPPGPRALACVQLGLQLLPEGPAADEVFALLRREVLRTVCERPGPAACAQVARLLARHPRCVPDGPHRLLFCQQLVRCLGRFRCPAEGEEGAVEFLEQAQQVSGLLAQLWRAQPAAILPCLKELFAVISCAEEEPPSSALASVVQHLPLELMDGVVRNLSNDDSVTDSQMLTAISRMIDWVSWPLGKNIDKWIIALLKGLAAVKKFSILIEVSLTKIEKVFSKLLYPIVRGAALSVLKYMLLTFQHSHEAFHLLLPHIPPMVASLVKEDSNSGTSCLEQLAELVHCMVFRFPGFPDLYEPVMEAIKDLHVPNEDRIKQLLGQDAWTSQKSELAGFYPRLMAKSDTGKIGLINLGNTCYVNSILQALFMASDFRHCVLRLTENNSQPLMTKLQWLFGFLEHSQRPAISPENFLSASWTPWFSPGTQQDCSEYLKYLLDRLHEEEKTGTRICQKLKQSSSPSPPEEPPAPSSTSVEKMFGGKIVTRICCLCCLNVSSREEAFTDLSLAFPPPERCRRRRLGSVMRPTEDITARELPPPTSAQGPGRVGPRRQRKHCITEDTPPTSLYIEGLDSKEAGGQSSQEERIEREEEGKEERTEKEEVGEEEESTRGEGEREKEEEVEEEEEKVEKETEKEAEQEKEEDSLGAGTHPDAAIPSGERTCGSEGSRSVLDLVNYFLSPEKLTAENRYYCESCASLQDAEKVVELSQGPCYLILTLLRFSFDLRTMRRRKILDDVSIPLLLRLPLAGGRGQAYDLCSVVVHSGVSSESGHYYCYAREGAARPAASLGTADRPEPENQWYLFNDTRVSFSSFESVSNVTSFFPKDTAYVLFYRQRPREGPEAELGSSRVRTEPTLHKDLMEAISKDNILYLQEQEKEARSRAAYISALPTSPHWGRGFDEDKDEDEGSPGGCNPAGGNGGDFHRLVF
Procedure, shortened: as §1

UniProt Q9UGI0 = biological target: T4, UniProt Q9UGI0
T4 sequence (whole entry): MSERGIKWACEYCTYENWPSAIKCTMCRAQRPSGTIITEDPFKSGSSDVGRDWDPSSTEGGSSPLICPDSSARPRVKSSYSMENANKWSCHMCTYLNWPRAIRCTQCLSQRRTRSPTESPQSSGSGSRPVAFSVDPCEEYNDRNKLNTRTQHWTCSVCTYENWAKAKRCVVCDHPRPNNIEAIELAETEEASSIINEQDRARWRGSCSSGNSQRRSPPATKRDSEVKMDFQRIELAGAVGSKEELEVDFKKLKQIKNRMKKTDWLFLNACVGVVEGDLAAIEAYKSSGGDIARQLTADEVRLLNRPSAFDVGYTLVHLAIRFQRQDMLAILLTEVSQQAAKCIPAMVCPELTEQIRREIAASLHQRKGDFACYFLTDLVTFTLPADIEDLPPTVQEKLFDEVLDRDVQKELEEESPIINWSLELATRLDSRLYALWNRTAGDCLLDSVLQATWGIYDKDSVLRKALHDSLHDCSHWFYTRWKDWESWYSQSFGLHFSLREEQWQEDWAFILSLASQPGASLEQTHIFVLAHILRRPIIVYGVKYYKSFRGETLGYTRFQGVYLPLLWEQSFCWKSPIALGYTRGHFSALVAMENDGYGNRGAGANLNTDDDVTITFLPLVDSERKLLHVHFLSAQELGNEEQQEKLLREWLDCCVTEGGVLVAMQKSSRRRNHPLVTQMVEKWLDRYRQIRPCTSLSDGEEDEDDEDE
Procedure, shortened: as §1

YOD1 = biological target: T5, YOD1 (UniProt Q5VVQ6)
T5 sequence (whole entry): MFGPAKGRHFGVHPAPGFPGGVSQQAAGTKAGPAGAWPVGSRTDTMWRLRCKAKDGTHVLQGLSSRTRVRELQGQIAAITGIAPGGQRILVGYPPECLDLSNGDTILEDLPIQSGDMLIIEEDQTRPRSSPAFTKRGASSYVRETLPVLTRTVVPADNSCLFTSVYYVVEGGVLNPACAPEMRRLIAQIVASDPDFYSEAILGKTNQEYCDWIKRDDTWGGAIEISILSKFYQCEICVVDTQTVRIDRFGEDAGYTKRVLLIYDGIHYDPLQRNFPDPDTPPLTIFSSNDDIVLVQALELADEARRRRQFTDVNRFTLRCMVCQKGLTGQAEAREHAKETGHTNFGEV
Procedure, shortened: as §1

Measured: log2 ratio of Biotin-Ahx-Ub-VS probe labelling

UniProt O00507, sequence (O00507 whole entry): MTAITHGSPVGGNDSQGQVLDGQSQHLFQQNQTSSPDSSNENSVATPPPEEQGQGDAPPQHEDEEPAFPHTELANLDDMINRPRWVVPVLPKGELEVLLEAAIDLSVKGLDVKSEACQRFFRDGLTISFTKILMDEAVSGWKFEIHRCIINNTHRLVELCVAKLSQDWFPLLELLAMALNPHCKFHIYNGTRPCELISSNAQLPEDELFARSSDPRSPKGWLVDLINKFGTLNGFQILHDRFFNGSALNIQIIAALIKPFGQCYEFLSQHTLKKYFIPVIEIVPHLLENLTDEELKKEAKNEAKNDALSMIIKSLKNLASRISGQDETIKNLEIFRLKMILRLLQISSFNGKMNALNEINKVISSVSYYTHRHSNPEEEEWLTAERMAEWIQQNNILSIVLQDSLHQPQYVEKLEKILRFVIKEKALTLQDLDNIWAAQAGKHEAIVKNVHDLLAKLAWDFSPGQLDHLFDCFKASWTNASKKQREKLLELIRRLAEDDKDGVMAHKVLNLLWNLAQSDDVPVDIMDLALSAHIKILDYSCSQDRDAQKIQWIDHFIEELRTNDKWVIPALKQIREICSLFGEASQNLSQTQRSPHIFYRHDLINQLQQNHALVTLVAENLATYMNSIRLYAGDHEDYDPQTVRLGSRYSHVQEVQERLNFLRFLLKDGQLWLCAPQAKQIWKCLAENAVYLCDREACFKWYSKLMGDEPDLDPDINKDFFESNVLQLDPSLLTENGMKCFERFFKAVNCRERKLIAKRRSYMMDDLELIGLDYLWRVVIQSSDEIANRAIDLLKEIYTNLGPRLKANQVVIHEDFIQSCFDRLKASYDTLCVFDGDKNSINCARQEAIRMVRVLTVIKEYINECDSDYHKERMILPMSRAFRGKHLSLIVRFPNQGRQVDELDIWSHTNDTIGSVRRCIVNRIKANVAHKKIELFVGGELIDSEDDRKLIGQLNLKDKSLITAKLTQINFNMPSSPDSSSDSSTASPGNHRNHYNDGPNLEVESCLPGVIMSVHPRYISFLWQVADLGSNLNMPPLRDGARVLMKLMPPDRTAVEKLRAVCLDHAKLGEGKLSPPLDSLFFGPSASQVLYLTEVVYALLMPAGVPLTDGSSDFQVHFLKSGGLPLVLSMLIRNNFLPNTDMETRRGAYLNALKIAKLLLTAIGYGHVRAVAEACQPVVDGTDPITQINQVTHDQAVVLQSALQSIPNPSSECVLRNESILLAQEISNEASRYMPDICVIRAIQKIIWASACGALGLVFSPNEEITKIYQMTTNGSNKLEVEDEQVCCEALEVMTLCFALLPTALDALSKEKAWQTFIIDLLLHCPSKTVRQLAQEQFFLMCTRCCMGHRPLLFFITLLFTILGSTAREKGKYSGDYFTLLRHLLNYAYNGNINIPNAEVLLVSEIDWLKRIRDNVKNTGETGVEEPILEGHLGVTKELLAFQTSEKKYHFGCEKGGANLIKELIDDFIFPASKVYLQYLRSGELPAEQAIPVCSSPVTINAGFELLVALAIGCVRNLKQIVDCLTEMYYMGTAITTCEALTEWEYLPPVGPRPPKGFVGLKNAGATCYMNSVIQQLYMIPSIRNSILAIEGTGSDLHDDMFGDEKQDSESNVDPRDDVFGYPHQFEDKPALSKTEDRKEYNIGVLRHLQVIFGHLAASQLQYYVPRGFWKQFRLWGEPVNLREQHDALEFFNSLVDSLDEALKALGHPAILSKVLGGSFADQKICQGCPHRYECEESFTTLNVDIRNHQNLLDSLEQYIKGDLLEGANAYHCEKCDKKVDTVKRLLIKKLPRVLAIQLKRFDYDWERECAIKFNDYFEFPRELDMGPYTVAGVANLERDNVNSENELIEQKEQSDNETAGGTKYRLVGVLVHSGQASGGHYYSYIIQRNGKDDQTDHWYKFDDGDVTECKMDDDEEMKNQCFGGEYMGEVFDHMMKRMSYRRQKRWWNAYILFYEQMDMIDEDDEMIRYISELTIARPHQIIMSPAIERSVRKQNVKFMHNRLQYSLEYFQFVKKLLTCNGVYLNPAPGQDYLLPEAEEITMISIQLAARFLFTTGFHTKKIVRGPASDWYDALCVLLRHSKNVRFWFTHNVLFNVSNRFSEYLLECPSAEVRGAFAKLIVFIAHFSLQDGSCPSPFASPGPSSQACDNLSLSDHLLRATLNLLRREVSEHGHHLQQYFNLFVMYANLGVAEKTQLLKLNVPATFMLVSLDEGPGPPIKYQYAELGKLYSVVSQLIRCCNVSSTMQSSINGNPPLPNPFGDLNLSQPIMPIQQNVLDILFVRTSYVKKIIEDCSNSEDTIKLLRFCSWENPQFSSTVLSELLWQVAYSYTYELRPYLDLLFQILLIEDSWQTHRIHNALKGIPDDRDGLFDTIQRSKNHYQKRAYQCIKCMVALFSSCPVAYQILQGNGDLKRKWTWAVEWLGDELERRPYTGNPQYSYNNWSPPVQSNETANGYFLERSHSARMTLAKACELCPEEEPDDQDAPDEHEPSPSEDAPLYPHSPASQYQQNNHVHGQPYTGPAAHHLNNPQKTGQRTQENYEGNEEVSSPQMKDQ
UniProt P51784, sequence (P51784 whole entry): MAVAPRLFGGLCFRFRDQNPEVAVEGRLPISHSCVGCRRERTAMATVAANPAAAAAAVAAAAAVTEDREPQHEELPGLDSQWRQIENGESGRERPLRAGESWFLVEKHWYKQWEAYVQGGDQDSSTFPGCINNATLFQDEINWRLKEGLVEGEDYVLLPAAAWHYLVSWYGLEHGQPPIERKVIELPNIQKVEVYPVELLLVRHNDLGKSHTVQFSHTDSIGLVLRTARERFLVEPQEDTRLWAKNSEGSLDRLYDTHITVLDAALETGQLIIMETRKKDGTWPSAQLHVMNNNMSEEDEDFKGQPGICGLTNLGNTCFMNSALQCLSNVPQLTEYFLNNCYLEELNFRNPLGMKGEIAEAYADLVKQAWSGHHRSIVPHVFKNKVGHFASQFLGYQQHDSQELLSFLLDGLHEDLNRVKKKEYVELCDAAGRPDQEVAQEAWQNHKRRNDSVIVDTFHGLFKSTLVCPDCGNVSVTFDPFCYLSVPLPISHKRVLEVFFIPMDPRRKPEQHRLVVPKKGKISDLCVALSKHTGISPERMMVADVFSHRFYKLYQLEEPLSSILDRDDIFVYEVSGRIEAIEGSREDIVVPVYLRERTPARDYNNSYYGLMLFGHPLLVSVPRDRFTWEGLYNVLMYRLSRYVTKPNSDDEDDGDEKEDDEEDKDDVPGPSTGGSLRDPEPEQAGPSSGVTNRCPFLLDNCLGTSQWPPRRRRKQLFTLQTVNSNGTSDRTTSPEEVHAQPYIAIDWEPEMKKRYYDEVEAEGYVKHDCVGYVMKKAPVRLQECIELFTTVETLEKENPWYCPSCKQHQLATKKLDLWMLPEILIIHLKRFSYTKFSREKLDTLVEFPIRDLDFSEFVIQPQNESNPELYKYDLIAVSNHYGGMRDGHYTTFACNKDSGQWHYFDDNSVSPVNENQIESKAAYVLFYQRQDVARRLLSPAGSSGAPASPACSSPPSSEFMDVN
UniProt O00487, sequence (O00487 whole entry): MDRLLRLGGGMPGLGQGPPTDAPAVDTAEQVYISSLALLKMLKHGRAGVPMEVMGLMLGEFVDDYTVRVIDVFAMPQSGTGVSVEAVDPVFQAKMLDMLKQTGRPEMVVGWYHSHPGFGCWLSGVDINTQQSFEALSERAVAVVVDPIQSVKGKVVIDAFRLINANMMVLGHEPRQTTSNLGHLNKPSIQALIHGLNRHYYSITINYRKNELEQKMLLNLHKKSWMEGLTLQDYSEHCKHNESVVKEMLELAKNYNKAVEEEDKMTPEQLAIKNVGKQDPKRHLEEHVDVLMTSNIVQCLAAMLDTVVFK

O=C(CCl)NC1CCC2(CC1)OCCO2
inactive: USP9X -0.361 | UniProt O00487 -0.145 | UniProt O00507 -0.379 | UniProt P51784 -0.104 | UniProt Q5T2D3 -0.473 | UniProt Q8TE49 -0.565 | UniProt Q9P2H5 -0.399 | UniProt Q9UGI0 -0.544 | YOD1 -0.297

Source: the supplement of paper PMC11732987, “Enantioselective OTUD7B fragment discovery through chemoproteomics screening and high-throughput optimisation” (Communications Chemistry, 2025)
